Out of some 97,000 compounds screened, about 810 (0.84%) were called active. The full list was thinned out, with actives kept by preference. A number with no mark means an inactive call. Cut-off read from the data, not from the text of the source: active = inhibition above about 19%; inactive = the rest.

For this experiment, the target named is Focal adhesion kinase 1 (Homo sapiens) (UniProt Q05397). Briefly: human PTK2 enzyme activity blockers – biochemical, primary screen (AID 727).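 Note: 0% = DMSO and 100% = reference compound high control.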 The following applies: biochemical FAK kinase activity assay; hits give high values;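 tested at 7 µM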.
Sequence of Focal adhesion kinase 1 (Homo sapiens) (Q05397 whole entry, looked up): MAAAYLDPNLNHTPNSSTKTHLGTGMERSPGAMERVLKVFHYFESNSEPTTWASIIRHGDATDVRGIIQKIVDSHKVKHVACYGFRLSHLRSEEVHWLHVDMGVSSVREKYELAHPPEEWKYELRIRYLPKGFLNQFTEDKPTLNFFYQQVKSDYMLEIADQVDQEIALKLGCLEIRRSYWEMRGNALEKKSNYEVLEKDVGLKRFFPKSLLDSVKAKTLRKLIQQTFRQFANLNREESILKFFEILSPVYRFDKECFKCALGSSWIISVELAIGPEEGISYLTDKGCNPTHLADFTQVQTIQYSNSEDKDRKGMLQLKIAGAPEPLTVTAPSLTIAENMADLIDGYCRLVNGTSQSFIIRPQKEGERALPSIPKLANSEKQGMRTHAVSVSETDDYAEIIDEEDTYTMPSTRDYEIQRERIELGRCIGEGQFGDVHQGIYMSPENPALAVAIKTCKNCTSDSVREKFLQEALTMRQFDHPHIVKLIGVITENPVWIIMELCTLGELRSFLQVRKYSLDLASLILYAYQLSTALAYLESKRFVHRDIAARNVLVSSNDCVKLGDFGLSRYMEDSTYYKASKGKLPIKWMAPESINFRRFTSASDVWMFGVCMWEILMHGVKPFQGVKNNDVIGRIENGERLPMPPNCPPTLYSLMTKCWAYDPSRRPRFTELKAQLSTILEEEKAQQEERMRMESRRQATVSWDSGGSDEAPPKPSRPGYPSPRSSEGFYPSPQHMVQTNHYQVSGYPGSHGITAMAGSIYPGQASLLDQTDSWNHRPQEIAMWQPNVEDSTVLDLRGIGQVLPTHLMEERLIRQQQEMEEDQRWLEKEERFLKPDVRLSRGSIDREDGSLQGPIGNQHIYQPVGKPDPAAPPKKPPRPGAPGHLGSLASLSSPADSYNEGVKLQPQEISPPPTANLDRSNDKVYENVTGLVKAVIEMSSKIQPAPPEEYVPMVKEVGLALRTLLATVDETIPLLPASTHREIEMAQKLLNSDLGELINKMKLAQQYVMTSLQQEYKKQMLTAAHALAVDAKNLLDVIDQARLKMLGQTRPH
Take `CC(C)(C)C(=O)c1cnc(Nc2ccccc2)s1`: the inhibition was 4.36%.

`CCOc1ccc(NC(=O)CC2NCCNC2=O)cc1` (stereo unspecified): the inhibition was 0.06%.

Regarding `CC1CCN(C(=O)c2cc3nc(C4CC4)cc(C(F)(F)F)n3n2)CC1`, the inhibition was 0.8%.

Turning to `CN(CCc1ccccn1)S(=O)(=O)c1ccc2c3c(cccc13)C(=O)N2`, the inhibition was -2.74%.

As to `O=C(/C=C/c1ccco1)Nc1cccc(-c2nc3ccccc3[nH]2)c1`, the inhibition is 1.17%.

As to `Oc1ccc(-c2onc3ccc(Cl)cc23)cc1`, the inhibition is 5.87%.

As to `COc1ccccc1N(C)S(=O)(=O)c1ccc(C(=O)N2CCC(C(N)=O)CC2)cc1`, the inhibition was -1.2%.

As for `O=C1C(=O)N(c2ccccc2)c2ccccc21`, the inhibition was -1.97%.

For the compound `CC(C)(C)C(=O)Cn1c(NCCO)nc2ccccc21`, the inhibition was 1.69%.

Take `CC(C)CC[n+]1ccn(C2=C([O-])c3ccccc3C(=O)/C2=N\S(=O)(=O)c2ccccc2)c1`: the inhibition is 0.45%.

`Cc1cccc(NC(=O)c2cc(N3C(=O)CCC3=O)ccc2Cl)n1`: the inhibition was -0.12%.

For `Cc1cccc(N2CCN(C(=O)CN(C)S(=O)(=O)c3ccc4c(c3)CCC(=O)N4)CC2)c1C`, the inhibition is 4.5%.

Take `N#C/C(=C\c1ccccc1)c1n[nH]c(Cn2cncn2)n1`: the inhibition was -0.5%.

On to `CC(=O)c1ccc(Cc2ncc(C(F)(F)F)cc2Cl)s1`, for which the inhibition is 32.1% (active).

Take `Cc1cccc(NC(=S)N2CCC(c3nc4ccccc4s3)CC2)c1`: the inhibition is 0.28%.

Turning to `CCOc1cc2[nH]c(=S)n(Cc3ccc(C(=O)NCCOC)cc3)c(=O)c2cc1OCC`, the inhibition is 1.95%.

On to `N=c1c2c3c(sc2nc2n1CCCCC2)CCCC3`, for which the inhibition was 0.27%.

Consider `CCn1c(SCC(=O)Nc2nc(C)cs2)nnc1C(C)NC(=O)c1ccccc1` (stereo unspecified), for which the inhibition is -0.18%.

As for `COC(=O)CN(C(=S)Nc1ccc(Cl)cc1)C1CC(=O)N(c2ccc(OC)cc2)C1=O` (stereo unspecified), the inhibition was 1.24%.

Regarding `Cc1nc(N2CCOCC2)nc2c1CCCC2`, the inhibition is -0.58%.

In the case of `O=C1CSC2=NCN(c3ccccc3)CN12`, the inhibition is 3.72%.

Take `Cc1[nH]n(-c2ccc([N+](=O)[O-])cc2)c(=O)c1C=NCCN1CCN(C(=O)c2ccccc2F)CC1`: the inhibition is 6.47%.

For `COc1ccc(CCn2c(=N)c(C(=O)NCc3ccco3)cc3c(=O)n4cccc(C)c4nc32)cc1`, the inhibition was 1.33%.

In the case of `Cc1cccc(Nc2ccccc2C(=O)NCc2ccco2)c1C`, the inhibition is -0.25%.

As to `O=C(Cn1cc(/C=N/NC(=O)c2cccc(C(F)(F)F)c2)c2ccccc21)Nc1ccc(F)cc1`, the inhibition is -6.09%.

Consider `COc1cc(N=Cc2c(O)[nH]c3ccccc23)cc(OC)c1OC`, for which the inhibition is 73.4% (active).

In the case of `CCN(CC)Cc1cc(C(C)=O)ccc1O`, the inhibition is -1.48%.

Take `CSc1ccccc1C(=O)Nc1cccc(C(C)=O)c1`: the inhibition was 2.46%.

Take `CCN(CC)S(=O)(=O)c1cccc(C(=O)Nc2ccccc2)c1`: the inhibition was 7.09%.

Consider `CCN(CC)S(=O)(=O)c1ccc(N(C)Cc2ccc(C(F)(F)F)cc2)nc1`, for which the inhibition is -0.16%.

Regarding `Cc1ccc(C(=O)OC2=CC(=O)CC(C)(C)C2)cc1`, the inhibition is 1.07%.

Consider `O=C(/C=C/c1ccco1)Nc1ccc(Oc2ccccc2)cc1`, for which the inhibition was 0.45%.

As to `Brc1ccc(/C=N/N2CCN(C3c4ccccc4-c4ccccc43)CC2)s1`, the inhibition was -1.5%.

For `CCC(C)(C(=O)NC1CCCCC1)N(C)C(=O)c1ccc2c(c1)OCO2` (stereo unspecified), the inhibition was -1.51%.

As for `Cc1cccn2c(=O)c3cc(C(=O)N4COCC4(C)C)n(C)c3nc12`, the inhibition is 25.2% (active).

`COc1ccc(S(=O)(=O)N/N=C\c2ccc(OC)c(COc3ccc(C)cc3[N+](=O)[O-])c2)cc1`: the inhibition is 2.51%.

Regarding `OCCN(Cc1ccccc1)Cc1ccc(Cl)cc1`, the inhibition is 1.29%.

As for `COc1ccc(C)cc1N(C)C(=O)c1coc(=O)c2ccccc12`, the inhibition was 1.58%.

With `COc1ncnc2sc3c(c12)CCCC3`, the inhibition was 3.78%.

Take `COc1ccc(-c2[nH]nc(-c3ccccc3)c2-c2nc3ccccc3[nH]2)cc1`: the inhibition is -5.4%.

Turning to `CCn1nnnc1SCC(=O)c1ccc(C)cc1C`, the inhibition is 21.8% (active).

With `CCCCNC(=O)C1CCCNC1=O` (stereo unspecified), the inhibition is -0.32%.

Take `O=C(Cc1ncc(C(F)(F)F)cc1Cl)Nc1cccc(Br)c1`: the inhibition was -7.54%.

Take `COC(=O)c1[nH]c2ccccc2c1NS(=O)(=O)c1ccc(OC)cc1OC`: the inhibition was 0.04%.

On to `COc1ccc(-c2oc3ncn(Cc4ccco4)c(=N)c3c2-c2ccc(OC)cc2)cc1`, for which the inhibition is 3.43%.

On to `Cc1cc(=O)oc(C)c1C(=O)N1CCCCC1`, for which the inhibition was -3.95%.

Turning to `Cc1nn(Cc2ccc(C(=O)N3N=C(C(F)F)CC3(O)C(F)F)cc2)c(C)c1[N+](=O)[O-]` (stereo unspecified), the inhibition was -1.38%.

On to `COc1ccc(/C(N)=N/OC(=O)Oc2ccccc2)cc1`, for which the inhibition was 0.12%.

For the compound `COc1ccc(CN(Cc2ccco2)S(=O)(=O)c2ccc(S(=O)(=O)N3CCCC3)cc2)cc1`, the inhibition is -0.01%.

For `O=C(CSc1nc2[nH]ncc2c(=O)n1-c1ccccc1)N1CCCc2ccccc21`, the inhibition is 0.8%.

For the compound `Cc1cccc(NC(=O)Cn2cc(C(=O)c3ccco3)c3ccccc32)c1`, the inhibition was -4.82%.

As for `CN(C)/C(CN1CCCCC1)=C1\N=C(c2ccccc2)OC1=O`, the inhibition was -3.3%.

For `Cc1ccc(-c2nn(C(C)(C)C)c3ncnc(N)c23)cc1`, the inhibition is 38.8% (active).

`COc1ccc(C2(CNC(=O)C(c3ccccc3)c3ccccc3)CCOCC2)cc1OC`: the inhibition is 1.78%.

Regarding `O=[N+]([O-])c1ccccc1NCc1ccc(Cl)cc1`, the inhibition is 1.41%.

As for `CCCCOc1ccc(N(CC(=O)NCC2CCCO2)C(=O)CCC(=O)Nc2cc(C)ccn2)cc1` (stereo unspecified), the inhibition is -1.73%.

In the case of `COc1ccc(OCCCC(=O)Oc2ccc(OC)cc2)cc1`, the inhibition is 0.13%.

Consider `CCC(=O)Nc1ccc2c(c1)nc(CCN1CCN(C)CC1)n2C`, for which the inhibition was -1.8%.

As for `Cc1ccccc1OC(=O)Cn1c(C(F)(F)F)nc2ccccc21`, the inhibition is -3.25%.

With `Cc1c(NC(=O)CCCOc2ccccc2)cccc1[N+](=O)[O-]`, the inhibition was 5.03%.

Regarding `COc1cc(C2CC(=O)c3cnc(NC(C)=O)nc3C2)cc(OC)c1OC` (stereo unspecified), the inhibition was 0.08%.

The record behind these values is PubChem BioAssay AID727 (The Scripps Research Institute Molecular Screening Center, 2007).
